From PubChem BioAssay (Tox21)
Inconclusive results are not listed. The source made the active and inactive calls. Unless noted, the call rests on the fitted dose curve; in most records, active means well fitted curve in the direction sought with a large enough effect in the repeat runs; inconclusive means weak or mixed curves; inactive means no such curve, though single readings can be large; an effect the other way counts as inactive or inconclusive.

Columns and labels:
[1] = qHTS assay to identify small molecule antagonists of the estrogen receptor beta (ER-beta) signaling pathway - cell viability counter screen (AID 1259382);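 further: HEK293T cells carrying ER-beta-UAS-bla reporter stimulated with estradiol; series mostly up to about 92 µM; nearly all actives have a fitted effect of over 55% in size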
How it was run: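 ER-beta-UAS-bla HEK293T cells (2,000/well, 2% charcoal-stripped FBS) were pre-incubated 6 hr at 37C, then given compound plus 1nM final 17-beta-estradiol for 16 hr. Viability was read in the same wells by CellTiter-Glo luminescence after 30 min at room temperature.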

[2] = qHTS assay to identify small molecule agonists or antagonists of the thyroid stimulating hormone receptor (TSHR) signaling pathway - wild type cell line counter screen (AID 1259384; calls by dose curve)
How it was run: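 Wild-type HEK293 cells were plated 18 h at 37 C/5% CO2, pin-dosed with compound plus Ro20-1724 medium, held 30 min at room temperature, then given cAMP-d2 and anti-cAMP-cryptate; fluorescence was read after 1 h. Fifteen concentrations, triplicate.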

[3] = target: Thyrotropin receptor (Homo sapiens) (UniProt P16473); assay: qHTS assay to identify small molecule antagonists of the thyroid stimulating hormone receptor (TSHR) signaling pathway (AID 1259385; calls by dose curve; further: nearly all actives have a fitted effect of over 20% in size)
How it was run: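 TSHR-HEK293 cells were plated and held 18 h at 37C/5% CO2, then given compound plus Ro20-1724 and stimulated with TSH at 1.5 ng/mL final. After 30 min at room temperature, cAMP was detected with cAMP-d2/anti-cAMP-cryptate (1 h) by fluorescence.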

[4] = qHTS assay to identify small molecule agonists of the estrogen receptor alpha (ER-alpha) signaling pathway in the presence of an antagonist - cell viability counter screen (AID 1259386);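 further: series mostly up to about 92 µM; cells exposed to compounds for 22 h at 37 °C before the viability read; nearly all actives have a fitted effect of over 30% in size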
How it was run: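 VM7Luc4E2 cells (endogenous full-length ER-alpha, 4×ERE-luciferase) were held 5 days in phenol red-free medium with 10% charcoal-stripped FBS, plated, then given 10.0nM ICI-182,780 and compounds at 15 concentrations for 22hr at 37C; viability read by CellTiter-Fluor fluorescence.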

[5] = target: Progesterone receptor (Homo sapiens) (UniProt P06401); assay: qHTS assay to identify small molecule agonists of the progesterone receptor (PR) signaling pathway (AID 1346784; calls by dose curve; further: nearly all actives have a fitted effect of over 30% in size)
How it was run: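 Fluorescence from LiveBLAzer B/G FRET substrate cleavage (2 hr, RT) reported PR activation in PR-UAS-bla HEK 293T cells treated 16 hr at 37C/5% CO2 with compounds; medium contained 2% charcoal-stripped FBS.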

[6] = target: Progesterone receptor (Homo sapiens) (UniProt P06401); assay: qHTS assay to identify small molecule antagonists of the progesterone receptor (PR) signaling pathway (AID 1346795; active means well fitted inhibition curve with a large enough effect in the signal ratio in the repeat runs, not every such curve was filed as active; the % refers to the signal ratio)
How it was run: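 Fluorescence intensity measured 2 hr after adding beta-lactamase FRET substrate to PR-UAS-bla HEK293T cells that had been co-treated 16 hr with compound and 1 nM R5020 (final concentration) in 2% charcoal-stripped FBS.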

[7] = qHTS assay to identify small molecule antagonists of the progesterone receptor (PR) signaling pathway - cell viability counter screen (AID 1346798); further: series mostly up to about 92 µM; nearly all actives have a fitted effect of over 50% in size
How it was run: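 CellTiter-Glo luminescence; PR-UAS-bla HEK293T, 3,000 cells/well; compound + R5020, 16 hr, 37C/5% CO2; 30 min RT before read.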

[8] = qHTS assay to identify small molecule agonists of the progesterone receptor (PR) signaling pathway - cell viability counter screen (AID 1346799; calls by dose curve; further: nearly all actives have a fitted effect of over 45% in size)
How it was run: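 In parallel with the beta-lactamase readout, cytotoxicity toward PR-UAS-bla HEK293T cells was measured by CellTiter-Glo luminescence following 16 hr compound incubation in 2% charcoal-stripped FBS medium.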

[9] = qHTS assay to identify small molecule antagonists of the TGF-beta/Smad signaling pathway - cell viability counter screen (AID 1346824); further: nearly all actives have a fitted effect of over 50% in size
How it was run: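 SBE-bla HEK 293T cells were plated overnight at 37 C, then given compounds in DMSO plus TGF-beta1 (added as 0.25 ng/mL solution) for 5 hr. After the bla read, CellTiter-Glo was added to the same wells and luminescence read after 30 min at room temperature.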

[10] = qHTS assay to identify small molecule agonists of the TGF-beta/Smad signaling pathway - cell viability counter screen (AID 1346829); further: top concentration of the series differs between compounds; nearly all actives have a fitted effect of over 45% in size
How it was run: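 CellTiter-Glo luminescence readout; SBE-bla HEK 293T cells, overnight plating, compound 5 hr at 37 C/5% CO2, then bla substrate 2 hr RT, then CellTiter-Glo 30 min RT.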

[11] = qHTS assay to identify small molecule agonists of the TGF-beta/Smad signaling pathway (AID 1346859; active means well fitted activation curve with a large enough effect in the signal ratio in the repeat runs, not every such curve was filed as active; the % refers to the signal ratio; further: series mostly up to about 77 µM)
How it was run: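 After overnight seeding, SBE-bla HEK 293T cells are dosed with compounds in DMSO and kept 5 hr at 37 C, 5% CO2. LiveBLAzer-type FRET substrate is then applied for 2 hr at room temperature.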

[12] = target: Thyrotropin-releasing hormone receptor (Homo sapiens) (UniProt P34981); assay: qHTS assay to identify small molecule antagonists of the thyrotropin-releasing hormone receptor (TRHR) signaling pathway (AID 1346877; active means well fitted inhibition curve with a large enough effect in the repeat runs, not every such curve was filed as active; further: series mostly up to about 51 µM)
How it was run: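 TRHR-expressing HEK293 cells were seeded, cultured 18 h at 37 °C, then loaded with calcium dye for 2 h. Compounds were pre-incubated 5 min at room temperature before 1 nM TRH (final) was added, and kinetic fluorescence was recorded for 3 min.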

[13] = target: Thyrotropin-releasing hormone receptor (Homo sapiens) (UniProt P34981); assay: qHTS assay to identify small molecule agonists of the thyrotropin-releasing hormone receptor (TRHR) signaling pathway (AID 1346891; calls by dose curve; further: series mostly up to about 58 µM)
How it was run: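 Compounds were tested as agonists at 15 concentrations, in triplicate, on TRHR-Hek293 cells; calcium-sensitive dye fluorescence was recorded for 3 min following addition.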

[14] = Human pregnane X receptor (PXR) small molecule agonists, qHTS cell viability counter screen (AID 1346977); further: nearly all actives have a fitted effect of over 50% in size
How it was run: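 Viability counter screen: CellTiter-Fluor signal in PXR-Luc HepG2 cells, 24hr compound exposure, 37C, 5% CO2.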

[15] = Caspase-3/7 induction in HepG2 cells by small molecules, qHTS assay (AID 1346978); further: nearly all actives have a fitted effect of over 15% in size
How it was run: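 Wild-type HepG2 cells (2,000/well) were settled 5 h at 37 C, 5% CO2, then exposed to compounds in DMSO for 17 h. Caspase-3/7 activity was read by luminescence 30 min after adding Caspase-Glo 3/7 reagent at room temperature.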

[16] = Caspase-3/7 induction in CHO-K1 cells by small molecules, qHTS cell viability counter screen (AID 1346979); further: nearly all actives have a fitted effect of over 35% in size
How it was run: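 Viability readout by fluorescence (CellTiter-Fluor) on wild-type CHO-K1 cells exposed for 16hr at 37C and 5% CO2 to compounds delivered in DMSO; reagent incubated 1hr before reading.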

[17] = Caspase-3/7 induction in CHO-K1 cells by small molecules, qHTS assay (AID 1346980); further: nearly all actives have a fitted effect of over 15% in size
How it was run: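 Wild-type cells were seeded at 1,500 per well and settled 5 hr at 37 C, 5% CO2, then exposed to DMSO-dissolved compounds for 17 hr. Caspase-Glo 3/7 reagent was added, and luminescence was read after 30min at room temperature.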

[18] = Caspase-3/7 induction in HepG2 cells by small molecules, qHTS cell viability counter screen (AID 1346981); further: series mostly up to about 92 µM; nearly all actives have a fitted effect of over 30% in size
How it was run: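 Wild-type HepG2 cells (2,000/well) were allowed to settle for 5 hr at 37 C, 5% CO2, then dosed with compounds in DMSO by pin transfer. After 16 hr at 37 C, CellTiter-Fluor was added and fluorescence read 1 hr later.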

[19] = target: Nuclear receptor subfamily 1 group I member 2 (Homo sapiens) (UniProt O75469); assay: Human pregnane X receptor (PXR) small molecule agonists, qHTS assay (AID 1346982); further: nearly all actives have a fitted effect of over 35% in size
How it was run: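 PXR-Luc HepG2 cells (CYP3A4 promoter-driven luciferase) were seeded in medium with 5% charcoal-stripped FBS, left 5 hr at 37 C, then exposed to compounds in DMSO for 24 hr. Luminescence was read after ONE-Glo addition.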

[20] = target: Estrogen receptor (Homo sapiens) (UniProt P03372); assay: qHTS assay to identify small molecule agonists of the estrogen receptor alpha (ER-alpha) signaling pathway in the presence of an antagonist (AID 1259383; calls by dose curve; further: top concentration of the series differs between compounds; nearly all actives have a fitted effect of over 15% in size)
How it was run: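 VM7Luc4E2 cells (endogenous full-length ER-alpha, 4×ERE-luciferase) were precultured 5 days in phenol red-free medium with 10% charcoal-stripped FBS, given 10.0nM ICI-182,780 (final), then treated with compounds at 15 concentrations for 22hr at 37C; luminescence read with ONE-Glo.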
On the % scale 0 is the no-effect control and ±100 the full control effect.

Chain of Thyrotropin-releasing hormone receptor (Homo sapiens) (P34981 whole entry, looked up): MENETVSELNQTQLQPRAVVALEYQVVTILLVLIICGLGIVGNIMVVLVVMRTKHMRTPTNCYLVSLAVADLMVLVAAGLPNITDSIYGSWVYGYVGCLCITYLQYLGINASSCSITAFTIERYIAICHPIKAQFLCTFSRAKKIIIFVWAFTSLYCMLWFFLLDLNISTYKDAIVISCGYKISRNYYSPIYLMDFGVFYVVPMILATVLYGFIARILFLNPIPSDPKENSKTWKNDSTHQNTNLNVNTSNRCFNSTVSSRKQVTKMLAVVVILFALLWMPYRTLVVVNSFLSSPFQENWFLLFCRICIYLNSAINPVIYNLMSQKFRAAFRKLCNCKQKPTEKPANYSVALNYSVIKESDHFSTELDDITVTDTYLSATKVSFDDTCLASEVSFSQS
Chain of Nuclear receptor subfamily 1 group I member 2 (Homo sapiens) (O75469 whole entry, looked up): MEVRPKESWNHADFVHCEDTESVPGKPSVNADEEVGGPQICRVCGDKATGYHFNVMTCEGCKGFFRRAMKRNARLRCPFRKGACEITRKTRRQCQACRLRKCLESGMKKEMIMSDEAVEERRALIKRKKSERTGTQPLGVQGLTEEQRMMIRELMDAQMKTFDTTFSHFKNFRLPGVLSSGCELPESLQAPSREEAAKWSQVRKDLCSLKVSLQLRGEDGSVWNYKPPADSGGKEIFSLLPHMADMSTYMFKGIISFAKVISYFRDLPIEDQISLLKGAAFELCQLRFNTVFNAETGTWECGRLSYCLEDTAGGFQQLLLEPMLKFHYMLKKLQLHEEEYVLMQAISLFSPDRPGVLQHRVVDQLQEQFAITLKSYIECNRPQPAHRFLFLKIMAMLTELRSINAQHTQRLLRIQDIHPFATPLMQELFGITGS
Chain of Progesterone receptor (Homo sapiens) (P06401 whole entry, looked up): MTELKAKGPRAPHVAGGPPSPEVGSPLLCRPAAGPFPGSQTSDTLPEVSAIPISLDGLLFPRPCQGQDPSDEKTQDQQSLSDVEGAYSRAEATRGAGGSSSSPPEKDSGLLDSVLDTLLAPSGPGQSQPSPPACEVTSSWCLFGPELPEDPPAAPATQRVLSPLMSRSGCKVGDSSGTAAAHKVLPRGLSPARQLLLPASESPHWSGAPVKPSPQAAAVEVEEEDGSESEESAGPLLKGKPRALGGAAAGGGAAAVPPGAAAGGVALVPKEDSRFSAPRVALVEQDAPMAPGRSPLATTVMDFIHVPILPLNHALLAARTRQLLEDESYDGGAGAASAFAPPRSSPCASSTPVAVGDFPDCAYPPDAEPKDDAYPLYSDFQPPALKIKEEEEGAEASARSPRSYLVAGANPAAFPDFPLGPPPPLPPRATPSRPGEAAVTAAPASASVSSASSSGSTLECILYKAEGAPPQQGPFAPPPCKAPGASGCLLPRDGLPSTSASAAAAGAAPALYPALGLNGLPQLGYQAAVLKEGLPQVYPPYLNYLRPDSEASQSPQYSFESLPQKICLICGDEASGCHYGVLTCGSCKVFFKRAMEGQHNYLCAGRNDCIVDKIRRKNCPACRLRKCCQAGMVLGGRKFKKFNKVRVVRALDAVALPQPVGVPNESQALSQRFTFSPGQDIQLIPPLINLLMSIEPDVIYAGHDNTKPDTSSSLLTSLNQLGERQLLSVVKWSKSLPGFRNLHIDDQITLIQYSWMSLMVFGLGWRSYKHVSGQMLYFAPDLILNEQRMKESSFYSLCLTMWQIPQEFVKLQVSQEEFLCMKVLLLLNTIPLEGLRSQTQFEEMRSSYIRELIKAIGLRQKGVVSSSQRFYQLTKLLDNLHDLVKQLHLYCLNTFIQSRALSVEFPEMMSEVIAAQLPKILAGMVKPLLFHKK
Chain of Thyrotropin receptor (Homo sapiens) (P16473 whole entry, looked up): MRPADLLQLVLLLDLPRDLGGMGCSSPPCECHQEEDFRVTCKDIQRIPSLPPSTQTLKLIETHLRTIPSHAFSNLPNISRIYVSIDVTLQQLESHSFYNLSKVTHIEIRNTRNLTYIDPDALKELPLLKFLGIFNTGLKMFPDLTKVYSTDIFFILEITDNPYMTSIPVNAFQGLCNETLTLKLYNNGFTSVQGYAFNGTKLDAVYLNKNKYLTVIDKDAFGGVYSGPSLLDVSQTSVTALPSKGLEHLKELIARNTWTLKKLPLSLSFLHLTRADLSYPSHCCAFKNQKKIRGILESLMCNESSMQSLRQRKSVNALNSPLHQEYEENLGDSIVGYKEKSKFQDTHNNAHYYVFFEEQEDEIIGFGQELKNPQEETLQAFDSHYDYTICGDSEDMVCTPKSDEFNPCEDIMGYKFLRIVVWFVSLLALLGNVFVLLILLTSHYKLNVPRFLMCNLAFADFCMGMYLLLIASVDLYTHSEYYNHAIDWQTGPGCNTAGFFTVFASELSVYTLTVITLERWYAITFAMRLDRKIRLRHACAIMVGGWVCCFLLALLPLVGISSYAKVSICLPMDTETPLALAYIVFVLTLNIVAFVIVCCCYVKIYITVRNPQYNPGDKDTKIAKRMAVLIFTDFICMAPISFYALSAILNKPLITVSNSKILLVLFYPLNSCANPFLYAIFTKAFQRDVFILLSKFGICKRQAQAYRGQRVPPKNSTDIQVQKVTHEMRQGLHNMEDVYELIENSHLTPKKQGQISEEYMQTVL
Chain of Estrogen receptor (Homo sapiens) (P03372 whole entry, looked up): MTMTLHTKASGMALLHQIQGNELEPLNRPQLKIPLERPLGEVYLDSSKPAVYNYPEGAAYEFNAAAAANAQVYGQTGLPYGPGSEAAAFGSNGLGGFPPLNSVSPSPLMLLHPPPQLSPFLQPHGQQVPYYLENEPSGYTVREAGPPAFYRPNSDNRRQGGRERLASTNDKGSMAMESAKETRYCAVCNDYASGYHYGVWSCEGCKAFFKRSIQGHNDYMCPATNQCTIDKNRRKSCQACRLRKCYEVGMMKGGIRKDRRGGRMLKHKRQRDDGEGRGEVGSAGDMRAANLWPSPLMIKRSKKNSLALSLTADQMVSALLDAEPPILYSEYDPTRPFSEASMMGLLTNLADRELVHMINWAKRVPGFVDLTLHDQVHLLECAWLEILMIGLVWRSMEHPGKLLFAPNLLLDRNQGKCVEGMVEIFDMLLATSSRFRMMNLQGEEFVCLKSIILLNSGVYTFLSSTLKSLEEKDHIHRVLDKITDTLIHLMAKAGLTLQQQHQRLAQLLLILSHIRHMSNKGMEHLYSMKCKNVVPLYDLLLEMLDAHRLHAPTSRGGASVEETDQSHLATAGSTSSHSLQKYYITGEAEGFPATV

CO[Si](CCCn1c(=O)n(CCC[Si](OC)(OC)OC)c(=O)n(CCC[Si](OC)(OC)OC)c1=O)(OC)OC
inactive: outcome [1] | outcome [2] | outcome [3] | outcome [4] | Potency [5] | Potency [6] | outcome [7] | outcome [8] | outcome [9] | outcome [10] | outcome [11] | outcome [12] | outcome [13] | outcome [14] | outcome [15] | Potency [16] | outcome [17] | outcome [18] | Potency [19]

N[C@@H](Cc1ccc(O)cc1)C(=O)O
inactive: activity change, negative = cytotoxicity [1] 2.66% [at 8.39 µM] | cAMP activity change [2] 6.84% [at 8.39 µM] | activity change, negative = inhibition [3] 3.38% [at 8.39 µM] | activity change, negative = cytotoxicity [4] 1.69% [at 8.39 µM] | activation [5] -2.73% [at 8.39 µM] | activity change, negative = inhibition [6] 7.58% [at 8.39 µM] | activity change, negative = cytotoxicity [7] -4.23% [at 8.39 µM] | activity change, negative = cytotoxicity [8] -21.8% [at 8.39 µM] | viability change, negative = cytotoxic [9] -8.39% [at 6.97 µM] | activity change, negative = cytotoxicity [10] 9.15% [at 6.97 µM] | activity, negative = inhibition [12] -2.4% [at 4.65 µM] | activation [13] -0.36% [at 5.23 µM] | activity change, negative = cytotoxicity [14] -1.74% [at 8.39 µM] | caspase activation [15] -1.72% [at 8.39 µM] | activity change, negative = cytotoxicity [16] 1.62% [at 8.39 µM] | caspase-3/7 activation [17] -1.08% [at 8.39 µM] | activity change, negative = cytotoxicity [18] -1.35% [at 8.39 µM] | activation [19] -5.23% [at 8.39 µM]

c1ccc2cnccc2c1
inactive: outcome [1] | Potency [20] | outcome [4] | Potency [5] | outcome [7] | outcome [8] | outcome [9] | outcome [10] | outcome [11] | outcome [14] | outcome [15] | Potency [16] | outcome [17] | outcome [18]

CC(O)CC(C)O (stereo unspecified)
inactive: outcome [1] | outcome [2] | outcome [3] | outcome [4] | Potency [5] | Potency [6] | outcome [7] | outcome [8] | outcome [9] | outcome [10] | outcome [11] | outcome [12] | outcome [13] | outcome [14] | outcome [15] | Potency [16] | outcome [17] | outcome [18] | Potency [19]

O=C(O)CCCCCC(=O)O
inactive: outcome [1] | Potency [20] | outcome [4] | Potency [5] | Potency [6] | outcome [8] | outcome [9] | outcome [10] | outcome [11] | outcome [12] | outcome [13] | outcome [14] | outcome [15] | Potency [16] | outcome [17] | outcome [18] | Potency [19]

CN1CCOC(c2ccccc2)c2ccccc2C1 (stereo unspecified)
inactive: outcome [1] | outcome [2] | outcome [3] | outcome [4] | Potency [5] | Potency [6] | outcome [7] | outcome [8] | outcome [9] | outcome [10] | outcome [12] | outcome [13] | outcome [14] | outcome [15] | Potency [16] | outcome [17] | outcome [18]

CC(=O)O[C@@H]1CC2CCC1(C)C2(C)C (stereo partly specified)
inactive: outcome [1] | outcome [2] | outcome [3] | outcome [4] | Potency [5] | Potency [6] | outcome [8] | outcome [9] | outcome [10] | outcome [11] | outcome [12] | outcome [13] | outcome [14] | outcome [15] | Potency [16] | outcome [17] | outcome [18]
